The target in one assay is C17orf89. Briefly: pooled miR-30 sensor sort-seq; sequence = guide strand. To be noted: shRNA.
With AGGCCTGCACGCACCTGCCGTA, the sensor-assay potency score (higher = more potent) was -1.48.
As for TCCCGCGCGCAGAAGTCCTTAC, the sensor-assay potency score (higher = more potent) is -1.42.
For TCGAACTCCCGCGCGCAGAAGT, the sensor-assay potency score (higher = more potent) is -1.83.
Sequence TTGGCCGCAGCGGCGAAGCAGC yielded a sensor-assay potency score (higher = more potent) of -1.67.
On the same count and under the same terms, under AAGTCCTTACTCAGGCGGCCGC stands -1.52; under AGGGCCTCGAACTCCCGCGCGC, -1.88; under CAGAAGTCCTTACTCAGGCGGC, -1.6.
Turning to TCTTCTTGGCCGCAGCGGCGAA, the sensor-assay potency score (higher = more potent) was -1.65.
For the sequence TACGCCGCGGCCTCGGCCCCGC, the sensor-assay potency score (higher = more potent) is -1.68.
Sequence TCGCACGCGGCCCCACACCGCT came in with a sensor-assay potency score (higher = more potent) of -1.58.
In turn, TTACTCAGGCGGCCGCCCGGGG had a sensor-assay potency score (higher = more potent) of -1.34.
In the case of TTCTTGGCCGCAGCGGCGAAGC, the sensor-assay potency score (higher = more potent) is -1.54.

The target in a further assay is C18orf34. The assay is described as above. As to conditions: shRNA.
As for TTGTCGAGACTTCTGATTCTTT, the sensor-assay potency score (higher = more potent) is -0.716.
As for TTCTTCATTAACTTTTCTGTGT, the sensor-assay potency score (higher = more potent) amounted to 0.0915.
In the case of TAGTTTTTTCTGAAGCACCATT, the sensor-assay potency score (higher = more potent) was -0.995.
On the same count and under the same terms, with TATTCTTTCTTGATCTCTGTTG the figure was -0.0146; with TAATTCTATAACATCACTCAAA, -0.981; with TTGAAGTTCCTGATTCTGCTTA, 0.774.
As for TTTTGTTGACACAAGGTGCTGG, the sensor-assay potency score (higher = more potent) stood at 0.854.
With TACACTGTTATCTGAACTGTGT, the sensor-assay potency score (higher = more potent) amounted to 0.065.
The same measure, in the same setting: under TTCATCTTCTAGTTGAAGCAGA stands -0.375; under TTTTTTATTGTCTTCCGTCAGT, -0.408.
In the case of TTTCATCTCTCTTTTCTCCTGG, the sensor-assay potency score (higher = more potent) was 0.616.
The sequence TTGTCTTACTTTTAGTTGCTTC showed a sensor-assay potency score (higher = more potent) of -0.608.

In the next assay the target is C18orf56. The assay is described as above. As to conditions: shRNA.
Take TAGTCCTAACCTCAATCCTGCC: the sensor-assay potency score (higher = more potent) was -1.52.
TCGGTATTCGGCATGCAGGCGC came in with a sensor-assay potency score (higher = more potent) of -0.876.
Regarding TTAGTATTTTGATCATTGCTGC, the sensor-assay potency score (higher = more potent) is -0.0513.
The same measure, in the same setting: with TATTTTGATCATTGCTGCCTTT the figure was -0.437; with TTAGTCCTAACCTCAATCCTGC, -0.842.
TAGAATTATCTCTTCATCTGGG gave a sensor-assay potency score (higher = more potent) of 0.794.
For the sequence TCTAATGCATCCTATATCCAGT, the sensor-assay potency score (higher = more potent) is -0.446.
Still for that read-out and setting: with TTTAGTCCTAACCTCAATCCTG the figure was -0.687; with ATGCAGGCGCGCTACAGCCTGA, -1.57; with TATCTCTTCATCTGGGACCTGG, -0.00491.
For ACACACAGCAGCGACAGCCGGG, the sensor-assay potency score (higher = more potent) is -1.
TTAGGGACGTGACTGGCGCGGG displayed a sensor-assay potency score (higher = more potent) of -1.11.

For another assay, the target named is C19orf26. The assay is described as above. To be noted: shRNA.
TTGACCTTGAAATAGGGGCTGG: the sensor-assay potency score (higher = more potent) is -0.605.
For the sequence TCGTGGATGGTGACAATCTTGA, the sensor-assay potency score (higher = more potent) was -1.35.
For TCATTGAAGGAGACCCGGCGGC, the sensor-assay potency score (higher = more potent) was -0.71.

Values taken from the OligoGym collection.
Also: reference of the scale not given here.
